Results on 6 compounds are retold here after PubChem BioAssay (NCATS).

Assay [1] is described as follows: Cell Viability - LYMP1-002 - Assay at 16 hr (AID 948).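 Also: 0% = DMSO alone and full effect = 92 µM tetraoctylammonium bromide.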 Summed up: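 In this qHTS, lymphoblastoid LYMP1-002 cells (human) receive compounds for 16 hr at 37 C. Viability is taken from CellTiter-Glo ATP luminescence, and AC50 derives from standard Hill fits.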
A short description of assay [2]: Cell Viability - LYMP2-009 (AID 968).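 Also: series mostly up to about 92 µM; 0% = DMSO alone and the full-kill end = tetraoctylammonium bromide at 92 µM; nearly all actives have a fitted effect of over 55% in size.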
The nature of assay [3]: Cell Viability - LYMP2-017 (AID 972). Also: series mostly up to about 92 µM; % is scaled to controls: 0 for no effect and ±100 for the full control effect; nearly all actives have a fitted effect of over 55% in size. Summed up:
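LYMP2-017 human lymphoblastoid cells (2500/well) settled 5 hr at 37 C, then exposed to compound 24 hr at 37 C in complete medium. Viability taken as intracellular ATP by CellTiter-Glo luminescence after 30 min at RT; AC50 from Hill fits.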

Assay [4] can be described thus: Cell Viability - LYMP2-016 (AID 984). Also: % is scaled to controls: 0 for no effect and ±100 for the full control effect; nearly all actives have a fitted effect of over 55% in size. Summed up:
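Concentration-dependent ATP depletion measured in LYMP2-016 lymphoblastoid cells, 24 h, 37 C; luciferase-based luminescent detection; Hill-equation AC50.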

Assay [5] is described as follows: qHTS assay for small molecule antagonists of peroxisome proliferator-activated receptor delta signaling (AID 588535).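 Also: cells co-treated with a PPAR-delta agonist as stimulator during compound exposure.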 Particulars: HEK293T PPARd-UAS-bla, beta-lactamase FRET ratio, 18 h; 460 nm channel. An outline of the steps:
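HEK293T PPAR-delta-UAS-bla cells, 4000/well, 2% charcoal/dextran FBS; 5 h 37 C; cpd titration; 18 h 37 C; CCF4 2 h RT; FI 460/530 nm; Hill fit → IC50, efficacy.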

Assay [6] has as its target Vitamin D3 receptor (Homo sapiens) (UniProt P11473). Put plainly: qHTS assay for small molecule agonists of vitamin D receptor signaling (AID 588543; calls by dose curve;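 also: 0% = DMSO basal and 100% = reference agonist control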). An outline of the steps: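 Measured: β-lactamase reporter activity (CCF4, 405 nm excitation, 460/530 nm emission) in HEK293T VDR-UAS-bla cells after 16 h compound exposure at 37 °C. Normalization against 50 nM 1α,25-dihydroxyvitamin D3 and DMSO; Hill-fit EC50.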

Assay [7] can be described thus: qHTS assay for small molecule disruptors of the mitochondrial membrane potential - 5 hr assay (AID 651755; calls by dose curve; also: nearly all actives have a fitted effect of over 40% in size; also: potency is read from the fitted curve at half-maximal effect). Summed up:
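HepG2, 2,000 cells/well, overnight attach; cpd or DMSO 5 hr, 37C/5% CO2; Mito-MPS 30 min 37C; fluor 490/535 + 540/590 nm.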

Assay [8] deals with Nuclear receptor ROR-gamma (Homo sapiens) (UniProt P51449). Put plainly: qHTS assay for small molecule antagonists of the retinoid-related orphan receptor gamma (ROR-gamma) signaling pathway (AID 651802).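 Also: luciferase reporter luminescence driven by ROR response element; series mostly up to about 92 µM; % is scaled to controls: 0 for no effect and ±100 for the full control effect; nearly all actives have a fitted effect of over 60% in size.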 Summed up: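 CHO cells with TET-inducible ROR-gamma and RORE-luciferase reporter, dosed then doxycycline-induced. After 16 h at 37C, One-Glo luminescence read; decreased signal indicates antagonism.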

A short description of assay [9]: qHTS assay for cell viability of HEK293 cells (AID 743288). Also: % is scaled to controls: 0 for no effect and ±100 for the full control effect; nearly all actives have a fitted effect of over 50% in size. The settings on record: ATP luminescence (CellTiter-Glo), 18 h, stronger effect = lower value. An outline of the steps:
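Luminescent ATP quantitation served as the viability read-out. Cells (parental HEK293, 2,000/well) received compounds after at least 5 h at 37 C and were exposed for 18 h before a 30 min room-temperature reagent step.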

Assay [10] in a line: MultiTox-Fluor Cytotoxicity Assay - LYMP1-002 - Dead Cells (AID 960).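 Also: 0% = DMSO and 100% = tetraoctylammonium bromide; nearly all actives have a fitted effect of over 60% in size.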 An outline of the steps:
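Human lymphoblastoid LYMP1-002 cells, 2500/well, treated 16 h at 37 C; dead-cell protease cleavage of bis-AAF-R110 read by fluorescence (485/520); normalized to DMSO and 15 uM tetraoctylammonium bromide; AC50 from Hill fit.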

Assay [11] concerns the target Glucocorticoid receptor (Homo sapiens) (UniProt P04150). Kind of assay: qHTS assay for small molecule agonists of glucocorticoid receptor signaling (AID 588532; active = well fitted curve in the direction sought with a large enough effect in the signal ratio, with a control signal flat; the % refers to the signal ratio;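 also: 100% = dexamethasone at 0.1 µM and 0% = DMSO only wells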). The settings on record: HeLa MMTV-bla, beta-lactamase ratio, agonist, 18 h; stronger effect = higher value; percent of dexamethasone control, DMSO zero. Summed up: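 Using MMTV-bla HeLa cells in medium with 1% stripped FBS and 25 mM HEPES, compounds were titrated and incubated overnight-length (18 h). Beta-lactamase cleavage of CCF4 was quantified by dual-emission fluorescence.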

Assay [12] concerns the target Retinoic acid receptor RXR-alpha (Homo sapiens) (UniProt P19793). Kind of assay: qHTS assay for small molecule agonists of retinoid X receptor alpha signaling (AID 588544; calls by dose curve;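 also: 0% = DMSO basal wells and 100% = reference agonist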).
Assay [13] concerns the target Thyroid hormone receptor beta (Homo sapiens) (UniProt P10828). Kind of assay: qHTS assay for small molecule agonists of thyroid hormone receptor beta signaling (AID 588545; calls by dose curve). An outline of the steps:
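Cells (2500/well) were seeded, incubated 4 hrs at 37 C, dosed with a compound series, incubated 18 hrs, loaded with CCF4 dye for 2 hrs at RT, then read for fluorescence. Data were scaled between DMSO (0%) and 10 nM T3 (100%).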

Assay [14] has the same target. Kind of assay: qHTS assay for small molecule antagonists of thyroid hormone receptor beta signaling (AID 588547; active = well fitted inhibition curve with a large enough effect in the signal ratio, with a control signal flat, not every such curve was filed as active; the % refers to the signal ratio;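 also: cells stimulated with 0.4 nM T3 agonist during compound exposure; series mostly up to about 77 µM; % is scaled to controls: 0 for no effect and ±100 for the full control effect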). Particulars: TR-UAS-bla HEK293, beta-lactamase ratio, antagonist mode, 18 h. Summed up: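 Inhibition of T3-driven (0.4nM final) beta-lactamase reporter activity was measured over 0.59 nM to 92 uM compound after 18 h at 37 C. The cells were GripTite HEK293 TR-UAS-bla in charcoal/dextran-stripped serum, with CCF4 ratio read-out and IC50 from Hill fits.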

Assay [15] is described as follows: qHTS assay for small molecule agonists of the antioxidant response element (ARE) signaling pathway (AID 651741; active = well fitted activation curve with a large enough effect in the signal ratio; the % refers to the signal ratio; also: % of control where 0% means no effect). Summed up: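 Quantitative HTS in HepG2 cells stably expressing an ARE-beta-lactamase reporter; 16 h compound exposure at 37 C, followed by 2 h room-temperature incubation with LiveBLAzer B/G FRET substrate and fluorescence measurement.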
Assay [16] can be described thus: qHTS assay for small molecule activators of the nuclear factor-kappa B (NF-kB) signaling pathway (AID 651749; active = well fitted activation curve with a large enough effect in the signal ratio; the % refers to the signal ratio; also: series mostly up to about 77 µM; % of control where 0% means no effect). Particulars: NF-kB-bla ME-180 cells, beta-lactamase FRET ratio, 16 h; stronger effect = higher value. An outline of the steps:
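Readout: beta-lactamase reporter driven by an NF-kB response element, detected fluorescently as loss of FRET. Cells were the ME-180 line, treated 16 hr at 37C with pin-transferred compound.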

Assay [17] is described as follows: qHTS assay for environmental chemicals that activate the Aryl hydrocarbon Receptor (AhR) signaling pathway (AID 651777). Also: % of control where 0% means no effect; nearly all actives have a fitted effect of over 15% in size. Particulars: 1A2-DRE human hepatoma cells, luciferase, 24 h; activation: stronger effect = higher value. An outline of the steps:
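AhR activation is scored as a rise in luciferase from a stable DRE–CYP1A2 promoter construct in human hepatoma cells. Treatment lasts 24 hr at 37 C; detection uses One-Glo after 30 min at room temperature.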

Assay [18] deals with Retinoic acid receptor RXR-alpha (Homo sapiens) (UniProt P19793). Kind of assay: qHTS assay for small molecule antagonists of retinoid X receptor alpha signaling (AID 588546; active = well fitted inhibition curve with a large enough effect in the signal ratio, with a control signal flat, not every such curve was filed as active; the % refers to the signal ratio; also: % is scaled to controls: 0 for no effect and ±100 for the full control effect). The settings on record: HEK293T RXRa-UAS-bla, beta-lactamase ratio, antagonist mode. An outline of the steps: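 Beta-lactamase reporter inhibition, read as CCF4 fluorescence ratio (ex 405, em 460/530 nm) after 2 h at RT. HEK293T UAS-bla cells, 2500/well, were stimulated with 9-cis-RA at 500 or 100 nM final alongside test compound for 18 h at 37 C.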

The nature of assay [19]: Cell Viability - LYMP2-002 (AID 977).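 Also: series mostly up to about 92 µM; compound exposure lasted 24 h at 37 °C; plate controls were DMSO only for no effect and 92 µM tetraoctylammonium bromide for full effect.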 Summed up:
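Cytotoxicity is scored as concentration-dependent loss of cellular ATP in a human lymphoblastoid line after 24 hr compound treatment at 37 C. AC50 is obtained by modelling concentration-response data with the Hill equation.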

“And” between values parts separate entries of the source, which are not always exact repeats. Equal entries are not always repeated. Results filed as inconclusive are left out. The source made the active and inactive calls. Unless noted, calls follow the shape of the dose curve; as a rule, active = well fitted curve in the direction sought with a large enough effect; inconclusive = small, poorly fitted or top-dose-only effect, or another doubt; inactive = no such curve, though single readings can be large; an effect the other way counts as inactive or inconclusive.

Sequence of Retinoic acid receptor RXR-alpha (Homo sapiens) (P19793 whole entry, looked up): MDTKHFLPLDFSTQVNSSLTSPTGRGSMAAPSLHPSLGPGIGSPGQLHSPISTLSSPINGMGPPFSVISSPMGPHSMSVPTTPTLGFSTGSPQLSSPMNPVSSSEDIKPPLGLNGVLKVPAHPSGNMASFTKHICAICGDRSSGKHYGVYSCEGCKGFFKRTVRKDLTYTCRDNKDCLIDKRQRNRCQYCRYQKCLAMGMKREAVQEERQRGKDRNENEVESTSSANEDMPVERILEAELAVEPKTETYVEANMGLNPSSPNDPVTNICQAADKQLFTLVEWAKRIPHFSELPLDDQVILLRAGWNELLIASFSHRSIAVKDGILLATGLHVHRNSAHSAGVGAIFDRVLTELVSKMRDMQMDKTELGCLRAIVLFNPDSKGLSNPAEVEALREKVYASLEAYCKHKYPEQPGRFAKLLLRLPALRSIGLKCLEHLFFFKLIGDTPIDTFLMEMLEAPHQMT
Sequence of Vitamin D3 receptor (Homo sapiens) (P11473 whole entry, looked up): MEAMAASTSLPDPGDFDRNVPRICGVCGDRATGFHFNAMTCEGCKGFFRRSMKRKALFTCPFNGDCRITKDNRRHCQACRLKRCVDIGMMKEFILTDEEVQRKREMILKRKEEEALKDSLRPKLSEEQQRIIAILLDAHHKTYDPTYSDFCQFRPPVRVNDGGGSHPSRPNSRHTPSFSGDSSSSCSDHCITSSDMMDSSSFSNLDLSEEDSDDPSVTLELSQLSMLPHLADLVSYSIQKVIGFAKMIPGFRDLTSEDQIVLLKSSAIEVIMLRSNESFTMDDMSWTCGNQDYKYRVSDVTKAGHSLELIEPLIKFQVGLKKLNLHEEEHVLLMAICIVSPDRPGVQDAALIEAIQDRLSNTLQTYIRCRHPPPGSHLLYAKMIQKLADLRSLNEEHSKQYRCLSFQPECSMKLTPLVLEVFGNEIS
Sequence of Glucocorticoid receptor (Homo sapiens) (P04150 whole entry, looked up): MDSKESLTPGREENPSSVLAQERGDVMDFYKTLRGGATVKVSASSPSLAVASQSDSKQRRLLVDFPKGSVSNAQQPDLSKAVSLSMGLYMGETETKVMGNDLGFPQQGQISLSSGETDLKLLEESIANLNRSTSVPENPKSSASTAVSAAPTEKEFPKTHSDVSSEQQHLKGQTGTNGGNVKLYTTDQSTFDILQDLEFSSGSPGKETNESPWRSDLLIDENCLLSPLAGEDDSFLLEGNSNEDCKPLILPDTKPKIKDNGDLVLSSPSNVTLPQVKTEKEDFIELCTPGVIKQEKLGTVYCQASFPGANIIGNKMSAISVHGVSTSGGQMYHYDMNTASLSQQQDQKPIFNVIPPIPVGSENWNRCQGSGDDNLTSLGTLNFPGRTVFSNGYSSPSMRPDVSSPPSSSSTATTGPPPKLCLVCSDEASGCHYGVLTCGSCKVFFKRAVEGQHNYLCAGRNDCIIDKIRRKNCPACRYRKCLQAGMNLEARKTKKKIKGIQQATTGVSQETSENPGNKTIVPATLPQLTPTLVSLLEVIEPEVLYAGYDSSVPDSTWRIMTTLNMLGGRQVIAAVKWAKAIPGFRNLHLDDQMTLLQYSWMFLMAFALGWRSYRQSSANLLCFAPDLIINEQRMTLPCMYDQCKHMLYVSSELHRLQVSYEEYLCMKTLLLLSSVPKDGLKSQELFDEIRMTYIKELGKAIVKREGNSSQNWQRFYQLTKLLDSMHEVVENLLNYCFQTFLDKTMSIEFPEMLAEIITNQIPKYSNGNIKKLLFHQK
Sequence of Thyroid hormone receptor beta (Homo sapiens) (P10828 whole entry, looked up): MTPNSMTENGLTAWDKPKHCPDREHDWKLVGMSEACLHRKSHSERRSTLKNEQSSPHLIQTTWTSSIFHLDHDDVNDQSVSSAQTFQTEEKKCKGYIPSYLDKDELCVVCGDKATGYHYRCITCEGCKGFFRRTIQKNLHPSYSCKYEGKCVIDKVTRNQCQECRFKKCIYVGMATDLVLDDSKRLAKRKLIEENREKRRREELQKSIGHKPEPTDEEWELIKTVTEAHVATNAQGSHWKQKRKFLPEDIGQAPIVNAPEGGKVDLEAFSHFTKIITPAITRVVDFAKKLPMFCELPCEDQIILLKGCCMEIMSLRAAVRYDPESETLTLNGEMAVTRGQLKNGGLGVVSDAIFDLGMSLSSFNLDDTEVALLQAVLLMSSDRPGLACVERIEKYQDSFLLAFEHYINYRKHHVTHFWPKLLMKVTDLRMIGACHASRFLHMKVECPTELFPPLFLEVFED
Sequence of Nuclear receptor ROR-gamma (Homo sapiens) (P51449 whole entry, looked up): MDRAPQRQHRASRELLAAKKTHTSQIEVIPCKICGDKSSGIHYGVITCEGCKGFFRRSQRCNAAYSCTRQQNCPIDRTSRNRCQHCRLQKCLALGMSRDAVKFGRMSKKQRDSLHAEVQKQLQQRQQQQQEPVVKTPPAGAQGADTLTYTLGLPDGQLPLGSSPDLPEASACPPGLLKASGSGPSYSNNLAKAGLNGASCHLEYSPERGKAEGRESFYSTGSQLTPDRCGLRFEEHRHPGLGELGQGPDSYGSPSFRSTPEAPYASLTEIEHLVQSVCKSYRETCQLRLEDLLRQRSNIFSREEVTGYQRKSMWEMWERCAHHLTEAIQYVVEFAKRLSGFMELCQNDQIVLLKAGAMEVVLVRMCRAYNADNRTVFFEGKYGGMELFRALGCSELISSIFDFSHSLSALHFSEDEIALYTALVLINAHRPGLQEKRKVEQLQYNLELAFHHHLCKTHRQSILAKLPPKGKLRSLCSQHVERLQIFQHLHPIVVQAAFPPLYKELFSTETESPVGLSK

In the case of `c1ccc(Nc2ccc(Nc3ccccc3)cc2)cc1`, the outcome in [1] and in assay [6] was inactive. Also, the Potency entry in [2], in assay [3], in assay [4] and in assay [8] was “inactive” each time. Moreover, the max response in assay [5] was 91.4%; in assay [9], -19.5% (inactive). For the same compound, the Potency in [7] was 59.6 µM (active).
For `C=C(C)CCl`, the outcome in assay [1], in assay [6] and in assay [12] was inactive. In addition, the Potency result in assay [10], in [2], in assay [3], in [13], in assay [15] and in [8] was “inactive” throughout. Also, the activation is 15.7% (inactive) in assay [11], -0.185% (inactive) in assay [16] and -0.792% (inactive) in assay [17]. For the same compound, the max response in assay [5] worked out at 2.33%. Also, in [14], the activity change % (negative = inhibition) is -0.864% (inactive).
With `ClCCOCCCl`, the outcome in [1] was inactive. Moreover, the Potency result in assay [2], in assay [3], in assay [13], in [15], in [7] and in [8] was “inactive” in each case. Moreover, the activation in assay [11] was 0.183% (inactive); in assay [16], -0.467% (inactive); in assay [17], -0.172% (inactive). Besides, the max response in assay [5] is 5.43%; in assay [18] it was 4.16% (inactive); in [9], -0.0116% (inactive).
`O=S(=O)(Cl)c1ccccc1`: the Potency result in assay [10], in assay [2], in assay [3], in assay [19], in assay [4] and in assay [13] was “inactive” each time. Besides, the Potency entry in [7] was “inactive”. Also, the max response in assay [5] was 7.79% and -11.8%; in [18] it was -0.573% (inactive) and -10.4% (inactive); in [9], 1.81% (inactive) and -4.13% (inactive). For the same compound, in [12], the compound was classed as inactive. Besides, the activity change % (negative = inhibition) in assay [14] was -1.94% (inactive) and -0.791% (inactive). In addition, the activation was 0.118% (inactive) and -0.385% (inactive) in assay [16]; 0.182% (inactive) and 1.5% (inactive) in [17].
`N#CC(Cl)(Cl)Cl`: the Potency entry in [3], in assay [19], in [4], in assay [13], in assay [15] and in assay [7] was “inactive” in each case. Moreover, the Potency entry in assay [8] was “inactive”. Also, the activation in assay [11] is 5.98% (inactive); in assay [16], -0.633% (inactive); in assay [17], 0.19% (inactive). Besides, the outcome in assay [12] was inactive. The max response in assay [9] was -13% (inactive).
For the compound `C=CCOCC1CO1` (stereo not given), the compound was classed as inactive in [1], in [6] and in [12]. The Potency entry in assay [10], in assay [2], in [4], in assay [13], in assay [15] and in assay [8] was “inactive” each time. Further, the activation in assay [11] was 4.14% (inactive); in assay [17] it was -0.262% (inactive). Moreover, the max response in assay [18] was 9.76% (inactive). Besides, the activity change % (negative = inhibition) in assay [14] was 1.27% (inactive).
